Data on 38 sequences can be found in the OligoGym collection.
Note: reference of the scale not given here.

The target in the first assay is APOL1. The assay is described as follows: pooled miR-30 sensor sort-seq; sequence = guide strand. The settings on record: shRNA.
In turn, TAACTCTTGGGCTTTCTCCATT came in with a sensor-assay potency score (higher = more potent) of -0.755.

The sequence TATCGTGCCAGTTTTTGTCTTT yielded a sensor-assay potency score (higher = more potent) of -0.367.

In the case of TTTTGTTGCACCCTCGCTCCAG, the sensor-assay potency score (higher = more potent) is -0.279.

TCAAGCTCACTTTTCAACCGAG gave a sensor-assay potency score (higher = more potent) of -0.112.

Sequence TTTGTTGCACCCTCGCTCCAGC showed a sensor-assay potency score (higher = more potent) of -0.393.

Turning to TTAGTCTAAAGTAAACTGCTTC, the sensor-assay potency score (higher = more potent) was -0.132.

The sequence TTCATTAACCCTCTCCACCTGT displayed a sensor-assay potency score (higher = more potent) of -0.144.

The sequence TTTGAGGATCTCCAGTATCTGT displayed a sensor-assay potency score (higher = more potent) of -1.27.

As for TAGCTTCTCCTCCAGCTCCTGA, the sensor-assay potency score (higher = more potent) is -0.925.

TATCCAACTGTTCTAACTCTTG gave a sensor-assay potency score (higher = more potent) of -1.08.

Turning to TTGTCTTGCAAGGTTGTCCAGA, the sensor-assay potency score (higher = more potent) is -0.407.

Regarding TTGTCTTTCATGATCATTTGTC, the sensor-assay potency score (higher = more potent) is 0.325.

A further assay concerns the target APTX. The description is as above. The settings on record: shRNA.
In the case of TATCAGTGATCTTGGTCTCTGG, the sensor-assay potency score (higher = more potent) was -0.564.

In turn, TTTCTTATCAGTGATCTTGGTC displayed a sensor-assay potency score (higher = more potent) of -0.281.

In the case of TGGAAGTCTGATTCGCTGGTGC, the sensor-assay potency score (higher = more potent) is -0.603.

TTGCTGTCGAGAACATTTCTTA had a sensor-assay potency score (higher = more potent) of -0.631.

Consider TTATCAGTGATCTTGGTCTCTG, for which the sensor-assay potency score (higher = more potent) was -0.647.

In turn, TATAGAATCACTGTTGCCTGAT returned a sensor-assay potency score (higher = more potent) of 0.198.

For TCAGTGATCTTGGTCTCTGGGC, the sensor-assay potency score (higher = more potent) is -0.249.

For another assay, the target named is ARF4. The description is as above. The settings on record: shRNA.
For TTGTGTTGCACAAGTGGCTTGA, the sensor-assay potency score (higher = more potent) worked out at 0.462.

On to TACAGAATGGTTGTCTTGCCAG, for which the sensor-assay potency score (higher = more potent) was -0.56.

TACCACAAAAATAAGACCCTGG: the sensor-assay potency score (higher = more potent) was 0.855.

Regarding TAATTTTGTTGTAACAAGCCTA, the sensor-assay potency score (higher = more potent) was -0.0701.

For the sequence TTTATCTGTCATTTCACTGATG, the sensor-assay potency score (higher = more potent) is -0.303.

As for TTTGTTTGCAAAAAGTAGCAGC, the sensor-assay potency score (higher = more potent) was -0.61.

The sequence TTCTATCTTGACCACCAACATC had a sensor-assay potency score (higher = more potent) of -1.78.

Consider TATCTTGACCACCAACATCCCA, for which the sensor-assay potency score (higher = more potent) is -1.07.

Consider TTGAACATACCATGTTCTGTTA, for which the sensor-assay potency score (higher = more potent) was -0.718.

As to TTATACAGAATGGTTGTCTTGC, the sensor-assay potency score (higher = more potent) was 0.842.

On to TTGACAGCCAGTCAAGTCCTTC, for which the sensor-assay potency score (higher = more potent) is -0.84.

On to TACTGTGAAACAAATGTTCTTA, for which the sensor-assay potency score (higher = more potent) came to 0.474.

Take TTGTCTTGCCAGCAGCATCCAA: the sensor-assay potency score (higher = more potent) is -0.778.

TTCCACATTAAAACCAATGGTA registered a sensor-assay potency score (higher = more potent) of -0.547.

In the case of TTTCACGATCGTTGCTATCTAC, the sensor-assay potency score (higher = more potent) worked out at 0.0471.

TTATCAAACATGTCCTTGGTTA displayed a sensor-assay potency score (higher = more potent) of -0.479.

For the sequence TTTTCTGCAGCTCATCTGCTAC, the sensor-assay potency score (higher = more potent) is -0.921.

Take ATCTTGACCACCAACATCCCAT: the sensor-assay potency score (higher = more potent) is -0.565.

For TAGCATTTGGCAAATCCTGTTT, the sensor-assay potency score (higher = more potent) is -0.434.
